Experimental data as given in PubChem BioAssay.
The source made the active and inactive calls.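 Rule for the calls, unless noted: active = inhibition at or above 50% at 10 µM; inactive = inhibition below 50%.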

Key:
[1] = inhibitors of TNFa-induced NFkB p65 translocation, primary screen, imaging, HUVEC, MLSMR starter and 10KST1 sets (AID 438;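 active = inhibition above 20% together with a positive visual image hit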;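 note: compound added about 3h40 before a 20 min TNFalpha stimulation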;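 for inhibition: signal is the nuclear over cytoplasmic p65 intensity ratio per well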); settings: HUVEC TNFa-induced p65 nuclear translocation; cell count: measured here: nuclei count (cytotoxicity indicator), at 2.08 µM; inhibition: at 2 µM, stronger effect = higher value, 0% TNFa-plus-vehicle, 100% no-TNFa wells
[2] = reduction of polyQ htt aggregates in cells – imaging, exon1htt(103Q)mCFP cells, high-content imaging, primary screen (AID 483;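 active = visual image review flags a hit and inhibition of aggregation exceeds 20%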;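 note: compound exposure lasted 3 days before fixation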;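 for nuclei count: percent of the per-plate median nuclei count of sample wells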); settings: exon1htt(103Q)mCFP cell line, aggregate imaging, at 2 µM; inhibition of aggregation: stronger effect = higher value; nuclei count: measured here: cell count, toxicity
[3] = endothelial E-selectin expression blockers – imaging, HUVEC, immunofluorescence, MLSMR starter and 10KST1 sets, primary screen (AID 487;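 active = visually confirmed hit in the image check and inhibition above 20%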;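 for inhibition: signal is fraction of cell area covered by stained E-selectin grains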;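 for nuclei count: 100% = median nuclei count of all wells on the same plate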); settings: HUVEC TNFalpha-induced E-selectin immunofluorescence imaging, at 2 µM; inhibition: stronger effect = higher value; nuclei count: measured here: cell number, toxicity
[4] = target: Voltage-gated potassium channel subunit beta-2 (Rattus norvegicus) (UniProt P62483); experiment: inhibitors of rat Kvbeta2 reductase activity – biochemical, NADPH fluorescence, primary screen (AID 622;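 active = fluorescence slope higher than the sample average by over 3 SD, cut at about -0.22 in these data, passing the limit was not always enough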;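 note: slope of raw intensity against log time taken from 70 to 1610 s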); settings: recombinant KvBeta, 4-cyanobenzaldehyde reduction, at 10 µM, stronger effect = higher value
[5] = target: Voltage-gated potassium channel subunit beta-2 (Rattus norvegicus) (UniProt P62483); experiment: enhancers of rat Kvbeta2 NADPH turnover – biochemical, NADPH fluorescence, primary screen (AID 623;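 active = NADPH fluorescence slope more negative than the mean of all samples by about 3 SD, 99.7% confidence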;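 note: fluorescence intensity change per second fitted from 20 to 320 s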); settings: Recombinant KvBeta, NADPH fluorescence decrease slope, 10 min; at 10 µM; stronger effect = lower value
[6] = target: Alpha-2C adrenergic receptor (Homo sapiens) (UniProt P18825); experiment: compounds altering alpha2C-coupled GIRK flux – cell-based, HEK293 alpha2C/GIRK1/2, thallium flux, primary screen (AID 624;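 active = fluorescence slope after compound addition differing from the mean of all screened samples at 99.7% confidence, in either direction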;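 note: slope of fluorescence ratio to pre-addition baseline per second over 15 to 24 s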); settings: thallium flux BTC fluorescence, at 10 µM, actives lie on both sides
[7] = blockers of RIG-like receptor reporter activation – cell-based, Sendai virus stimulus, luciferase, 10K MLSCN set, TLR/RLR signaling modifier project, primary screen (AID 602276); settings: HEK293 RL24 IRF3 luciferase reporter, at 10 µM, stronger effect = higher value;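 note: firefly luciferase from ISG56 promoter only with Renilla not read in this screen; 0% = Sendai virus plus DMSO and 100% = medium plus DMSO without virus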
[8] = TLR3 IRF3 reporter activation blockers – cell-based, poly I:C stimulus, luciferase, 10K MLSCN set, primary screen (AID 602277;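 active = inhibition of the reporter signal at or above 50%; inactive = inhibition below 50%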); settings: HEK293-TLR3 RL24 IRF3 luciferase reporter, at 10 µM, stronger effect = higher value

Sequence of Voltage-gated potassium channel subunit beta-2 (Rattus norvegicus) (P62483 whole entry, looked up): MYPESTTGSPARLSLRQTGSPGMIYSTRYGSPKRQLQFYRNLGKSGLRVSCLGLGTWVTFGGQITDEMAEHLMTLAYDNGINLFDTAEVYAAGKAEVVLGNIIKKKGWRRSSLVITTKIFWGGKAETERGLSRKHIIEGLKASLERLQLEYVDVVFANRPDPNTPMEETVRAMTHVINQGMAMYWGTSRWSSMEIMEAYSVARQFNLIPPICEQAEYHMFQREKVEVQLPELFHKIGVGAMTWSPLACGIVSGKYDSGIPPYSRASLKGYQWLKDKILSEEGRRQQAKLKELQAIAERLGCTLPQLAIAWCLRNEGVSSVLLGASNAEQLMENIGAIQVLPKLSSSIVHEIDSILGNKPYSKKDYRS
Sequence of Alpha-2C adrenergic receptor (Homo sapiens) (P18825 whole entry, looked up): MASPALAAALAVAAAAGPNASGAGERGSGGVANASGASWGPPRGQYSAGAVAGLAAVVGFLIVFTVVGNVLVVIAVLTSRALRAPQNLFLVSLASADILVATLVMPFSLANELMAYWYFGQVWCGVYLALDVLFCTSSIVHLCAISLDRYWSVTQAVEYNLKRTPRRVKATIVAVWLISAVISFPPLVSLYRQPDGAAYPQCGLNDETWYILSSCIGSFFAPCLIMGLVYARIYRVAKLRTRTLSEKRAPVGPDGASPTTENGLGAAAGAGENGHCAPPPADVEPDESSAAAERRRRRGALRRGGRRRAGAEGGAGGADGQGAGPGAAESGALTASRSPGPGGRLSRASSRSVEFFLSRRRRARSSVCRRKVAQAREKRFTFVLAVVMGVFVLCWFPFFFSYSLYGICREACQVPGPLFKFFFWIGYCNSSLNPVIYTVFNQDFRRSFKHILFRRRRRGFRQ

SMILES	cell count [1]	inhibition [1]	inhibition of aggregation [2]	nuclei count [2] [%]	inhibition [3]	nuclei count [3] [%]	fluorescence slope [4]	NADPH fluorescence slope [5]	slope [6]	inhibition [7]	inhibition [8]
COc1ccc(NC(=O)C(C)NS(=O)(=O)c2ccccc2)cc1Cl (stereo not drawn)	315	-15.9% (inactive)	2.6% (inactive)	116	-51.4% (inactive)	65	-0.369 (inactive)	7.6e-06 (inactive)	0.00596 (inactive)	8.06% (inactive)	17.6% (inactive)
Clc1ccc2c(c1)[C@H]1OCC[C@H]1[C@@H](c1ccco1)N2	824	5.5% (inactive)	-3.2% (inactive)	98.8	-101% (inactive)	125	-0.572 (inactive)	-3.2e-05 (inactive)	0.00552 (inactive)	-42.9% (inactive)	-122% (inactive)
CCOC(=O)c1cnn(-c2sc(C(=O)OCC)c(C)c2C(=O)OCC)c1N	451	-1.9% (inactive)	-35.1% (inactive)	99.7	-5.8% (inactive)	115	-0.517 (inactive)	2.2e-05 (inactive)	0.00627 (inactive)	7.68% (inactive)	-49.4% (inactive)
CCc1cc(C(=O)OC)c(NC(=O)CCC(=O)O)s1	719	-5.2% (inactive)	3.9% (inactive)	117	-24% (inactive)	106	-0.392 (inactive)	3.6e-05 (inactive)	0.0103 (inactive)	-0.441% (inactive)	97.6% (active)
COc1ccc2c(CC(=O)Nc3nnc(C4CC4)s3)coc2c1	286	-15.7% (inactive)	7.5% (inactive)	105	-13.2% (inactive)	111	-0.482 (inactive)	-0.000211 (inactive)	0.00533 (inactive)	9.99% (inactive)	14.7% (inactive)
Clc1cccc(-c2nnc(-c3ccccc3)o2)c1	610	-15.9% (inactive)	-13.5% (inactive)	110	4.7% (inactive)	124	-0.391 (inactive)	3.1e-05 (inactive)	0.00595 (inactive)	-18.1% (inactive)	-47% (inactive)
CCCc1nnc(NC(=O)NCCN2C(=O)C3C4C=CC(C4)C3C2=O)s1 (stereo not drawn)	700	-10.4% (inactive)	-8.7% (inactive)	76	-78.4% (inactive)	125	-0.602 (inactive)	1.8e-06 (inactive)	0.00718 (inactive)	-17.6% (inactive)	-19.1% (inactive)
Cc1nnc(SCC(=O)Nc2cc(C(F)(F)F)ccc2N2CCOCC2)o1	271	0.2% (inactive)	16.1% (inactive)	99.1	-2.6% (inactive)	95.1	-0.379 (inactive)	-3.9e-07 (inactive)	0.00303 (inactive)	10.8% (inactive)	32.5% (inactive)
CCCC(=O)Nc1nnc(CC(=O)N2CCCC2)s1	845	4.5% (inactive)	3.1% (inactive)	106	-55% (inactive)	115	-0.31 (inactive)	-5.4e-05 (inactive)	0.006 (inactive)	14.1% (inactive)	21.6% (inactive)
CCc1noc(C)c1C(=O)NCCc1ccc(OC)c(OC)c1	395	3.7% (inactive)	-16.2% (inactive)	121	11.4% (inactive)	96.9	-0.468 (inactive)	-4.2e-06 (inactive)	0.00531 (inactive)	14.3% (inactive)	19.8% (inactive)
Cn1c(=O)c2c(nc(CN3CCCCC3)n2CCc2ccccc2)n(C)c1=O	363	-1% (inactive)	-29.9% (inactive)	79	-3.5% (inactive)	158	-0.572 (inactive)	-1.3e-05 (inactive)	0.00323 (inactive)	-6.67% (inactive)	-8.47% (inactive)
C=COC(=O)CSc1snc(SCC(=O)OC)c1C#N	300	-6.3% (inactive)	11.1% (inactive)	102	-31.9% (inactive)	88.9	-0.581 (inactive)	-4.2e-06 (inactive)	0.00524 (inactive)	15.5% (inactive)	18.4% (inactive)
O=C(O)C1CC=CCC1C(=O)Nc1ccc(S(=O)(=O)N2CCCc3ccccc32)cc1 (stereo not drawn)	335	-7.5% (inactive)	-17.2% (inactive)	92.3	-43.1% (inactive)	126	-0.599 (inactive)	-3.1e-05 (inactive)	0.00437 (inactive)	46% (inactive)	-62.7% (inactive)
O=C(c1ccc2c(c1)OCO2)N1CCCN(C(=O)c2ccc3c(c2)OCO3)CC1	522	5% (inactive)	-1.1% (inactive)	103	-123% (inactive)	106	-0.417 (inactive)	-0.0001 (inactive)	0.0056 (inactive)	15.7% (inactive)	28.5% (inactive)
O=C(O)c1ccc2c(c1)N(Cc1ccccc1F)C(=O)c1ccccc1S2=O (stereo not drawn)	585	-1.2% (inactive)	17.9% (inactive)	64.2	-49.8% (inactive)	107	-0.537 (inactive)	-5.5e-07 (inactive)	0.0062 (inactive)	11.3% (inactive)	7.14% (inactive)
Cc1csc2ncc(C(=O)N3CCc4ccccc43)c(=O)n12	601	5.3% (inactive)	-17% (inactive)	104	10% (inactive)	110	-0.551 (inactive)	-4.3e-05 (inactive)	0.00571 (inactive)	11.1% (inactive)	39.2% (inactive)
O=C(CNC(=O)c1cc2ccccc2o1)NCc1cccs1	420	3.6% (inactive)	-2.1% (inactive)	107	-57.3% (inactive)	112	-0.469 (inactive)	-1.5e-06 (inactive)	0.0103 (inactive)	5.59% (inactive)	16.2% (inactive)
O=c1c2ccccc2nnn1CSc1nnc2sc3ccccc3n12	558	-14.2% (inactive)	-28.8% (inactive)	109	-56% (inactive)	111	-0.521 (inactive)	-4.5e-05 (inactive)	0.00436 (inactive)	49% (inactive)	42.1% (inactive)
CN1CCN(CC#CCC(O)(c2ccccc2)C2CCCC2)CC1 (stereo not drawn)	415	2.2% (inactive)	-1.8% (inactive)	99.7	-21.3% (inactive)	118	-0.428 (inactive)	-4.8e-05 (inactive)	0.00551 (inactive)	7.06% (inactive)	4.71% (inactive)
CCOC(=O)CSc1nnc2n1C(C)(C)Cc1ccccc1-2	305	-0.9% (inactive)	0.5% (inactive)	51.3	-102% (inactive)	117	-0.384 (inactive)	-8.4e-05 (inactive)	0.00549 (inactive)	-15.4% (inactive)	-27.1% (inactive)
O=C(c1ccccc1-c1ccccc1)N1CCN(c2ccccn2)CC1	384	7.8% (inactive)	-81.8% (inactive)	17.3	-93.4% (inactive)	102	-0.5 (inactive)	-3.6e-05 (inactive)	0.00494 (inactive)	43.1% (inactive)	26.8% (inactive)
CCN(CC)CCN1C(=O)C(=O)/C(=C(/O)c2c(C)[nH]c(C(=O)OC)c2C)C1c1ccccc1OC (stereo not drawn)	280	1% (inactive)	-20.7% (inactive)	109	-11.7% (inactive)	101	-0.454 (inactive)	-4.2e-05 (inactive)	0.00204 (inactive)	7.54% (inactive)	34.9% (inactive)
CCOC(=O)c1sc2nc(N3CCCC3)c3c(c2c1N)CC(C)(C)OC3	410	2.7% (inactive)	-0.3% (inactive)	105	-22.4% (inactive)	103	-0.302 (inactive)	-1.6e-05 (inactive)	0.0041 (inactive)	-5.95% (inactive)	2.54% (inactive)
O=C(CCN1C(=O)C2C3C=CC(C3)C2C1=O)N1CCN(c2ccccc2Cl)CC1 (stereo not drawn)	776	-18.1% (inactive)	-5% (inactive)	123	2.5% (inactive)	107	-0.399 (inactive)	-4.7e-05 (inactive)	0.00465 (inactive)	10.7% (inactive)	11.9% (inactive)
CCOc1cccc(OCCCCn2ccnc2)c1	339	-3.1% (inactive)	-7.7% (inactive)	99	-124% (inactive)	114	-0.36 (inactive)	5e-05 (inactive)	0.00579 (inactive)	9.17% (inactive)	21.4% (inactive)
CCOC(=O)c1[nH]c2ccccc2c1NC(=O)C(C)(C)C	692	-10.7% (inactive)	-8.7% (inactive)	117	-30.2% (inactive)	105	-0.586 (inactive)	-4.7e-05 (inactive)	0.00597 (inactive)	13.4% (inactive)	45.1% (inactive)
O=C(CCS(=O)(=O)c1cccc2nonc12)Nc1cccc2c1CCCC2	500	-1.9% (inactive)	-20.7% (inactive)	109	-14% (inactive)	114	-0.547 (inactive)	1.6e-05 (inactive)	0.00573 (inactive)	-1.97% (inactive)	5.02% (inactive)
COc1ccccc1NC(=O)C1=C(C)Nc2nc(CCCO)nn2C1c1cccnc1 (stereo not drawn)	318	1.6% (inactive)	10.7% (inactive)	102	-30.7% (inactive)	114	-0.631 (inactive)	-3.9e-05 (inactive)	0.00626 (inactive)	6.83% (inactive)	5.25% (inactive)
